This note sets out measurements from the supplement of paper PMC10849652.

Targets with a hit are over-represented here; the source holds about 7,900 in all. About 0.6% of all pairs of compound and target were hits. A number with no mark means an inactive call.

Sequence of UniProt P60520 (P60520 whole entry, looked up): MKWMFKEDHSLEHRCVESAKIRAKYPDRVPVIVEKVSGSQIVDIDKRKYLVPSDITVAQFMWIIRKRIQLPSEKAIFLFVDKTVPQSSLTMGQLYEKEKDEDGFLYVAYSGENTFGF
Sequence of UniProt Q4ZG55 (Q4ZG55 whole entry, looked up): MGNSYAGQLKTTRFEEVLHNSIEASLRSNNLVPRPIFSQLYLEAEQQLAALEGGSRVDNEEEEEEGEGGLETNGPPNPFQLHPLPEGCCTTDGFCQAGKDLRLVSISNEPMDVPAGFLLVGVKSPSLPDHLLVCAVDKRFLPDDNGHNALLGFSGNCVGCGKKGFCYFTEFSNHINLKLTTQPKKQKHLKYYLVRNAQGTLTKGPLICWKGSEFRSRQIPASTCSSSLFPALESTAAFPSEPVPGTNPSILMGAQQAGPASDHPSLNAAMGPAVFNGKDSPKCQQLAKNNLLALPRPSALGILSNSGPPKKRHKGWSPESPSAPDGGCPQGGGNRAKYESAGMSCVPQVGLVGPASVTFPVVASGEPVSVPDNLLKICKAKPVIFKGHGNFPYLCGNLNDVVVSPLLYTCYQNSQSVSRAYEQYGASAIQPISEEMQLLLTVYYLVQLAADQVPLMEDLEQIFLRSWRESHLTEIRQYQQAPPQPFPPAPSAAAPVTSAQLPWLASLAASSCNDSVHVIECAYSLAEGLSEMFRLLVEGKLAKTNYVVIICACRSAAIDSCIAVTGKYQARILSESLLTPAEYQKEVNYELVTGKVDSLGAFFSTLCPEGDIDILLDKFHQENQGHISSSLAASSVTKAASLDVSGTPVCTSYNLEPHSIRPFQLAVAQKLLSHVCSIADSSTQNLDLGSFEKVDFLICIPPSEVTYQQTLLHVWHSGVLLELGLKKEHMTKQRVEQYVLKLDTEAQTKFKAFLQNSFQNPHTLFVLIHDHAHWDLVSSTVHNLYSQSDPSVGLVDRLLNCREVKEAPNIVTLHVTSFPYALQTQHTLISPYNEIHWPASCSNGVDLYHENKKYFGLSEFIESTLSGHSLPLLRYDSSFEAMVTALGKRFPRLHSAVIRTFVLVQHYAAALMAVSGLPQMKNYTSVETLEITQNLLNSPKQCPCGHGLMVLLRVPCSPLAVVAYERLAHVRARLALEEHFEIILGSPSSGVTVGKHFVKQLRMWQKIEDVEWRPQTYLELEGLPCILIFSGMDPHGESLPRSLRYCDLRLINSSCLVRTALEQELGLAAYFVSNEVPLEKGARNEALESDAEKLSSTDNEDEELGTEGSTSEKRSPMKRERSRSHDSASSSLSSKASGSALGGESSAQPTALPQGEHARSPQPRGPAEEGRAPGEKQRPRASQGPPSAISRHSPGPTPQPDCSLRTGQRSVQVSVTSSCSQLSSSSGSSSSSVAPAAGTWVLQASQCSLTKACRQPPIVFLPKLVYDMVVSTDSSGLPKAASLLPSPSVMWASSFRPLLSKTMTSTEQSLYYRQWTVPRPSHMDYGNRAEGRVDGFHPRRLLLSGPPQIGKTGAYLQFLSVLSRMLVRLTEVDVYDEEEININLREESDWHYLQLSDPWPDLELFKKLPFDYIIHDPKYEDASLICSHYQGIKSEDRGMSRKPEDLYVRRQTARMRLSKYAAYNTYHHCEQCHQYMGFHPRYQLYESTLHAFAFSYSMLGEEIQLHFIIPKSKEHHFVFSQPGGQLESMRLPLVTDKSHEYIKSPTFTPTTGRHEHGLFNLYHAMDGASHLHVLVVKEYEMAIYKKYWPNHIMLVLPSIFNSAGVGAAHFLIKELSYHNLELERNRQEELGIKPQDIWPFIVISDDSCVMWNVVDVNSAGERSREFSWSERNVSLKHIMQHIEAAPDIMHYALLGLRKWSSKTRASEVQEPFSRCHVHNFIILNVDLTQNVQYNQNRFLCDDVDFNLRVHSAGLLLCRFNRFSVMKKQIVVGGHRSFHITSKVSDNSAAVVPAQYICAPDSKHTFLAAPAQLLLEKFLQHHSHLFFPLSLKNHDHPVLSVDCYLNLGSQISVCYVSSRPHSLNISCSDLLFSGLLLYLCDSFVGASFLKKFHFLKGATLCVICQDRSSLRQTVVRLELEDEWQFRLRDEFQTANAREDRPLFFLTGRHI
Sequence of UniProt P52655 (P52655 whole entry, looked up): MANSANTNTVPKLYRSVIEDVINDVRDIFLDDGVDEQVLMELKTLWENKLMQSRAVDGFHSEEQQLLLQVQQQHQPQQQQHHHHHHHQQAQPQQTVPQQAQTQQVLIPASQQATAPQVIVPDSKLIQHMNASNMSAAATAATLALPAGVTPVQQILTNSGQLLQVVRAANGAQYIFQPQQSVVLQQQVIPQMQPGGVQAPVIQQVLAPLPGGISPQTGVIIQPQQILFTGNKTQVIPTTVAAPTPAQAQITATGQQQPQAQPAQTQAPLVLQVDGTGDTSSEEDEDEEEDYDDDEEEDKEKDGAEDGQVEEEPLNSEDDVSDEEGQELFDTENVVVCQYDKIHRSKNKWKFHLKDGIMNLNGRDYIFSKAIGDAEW
Sequence of UniProt O15228 (O15228 whole entry, looked up): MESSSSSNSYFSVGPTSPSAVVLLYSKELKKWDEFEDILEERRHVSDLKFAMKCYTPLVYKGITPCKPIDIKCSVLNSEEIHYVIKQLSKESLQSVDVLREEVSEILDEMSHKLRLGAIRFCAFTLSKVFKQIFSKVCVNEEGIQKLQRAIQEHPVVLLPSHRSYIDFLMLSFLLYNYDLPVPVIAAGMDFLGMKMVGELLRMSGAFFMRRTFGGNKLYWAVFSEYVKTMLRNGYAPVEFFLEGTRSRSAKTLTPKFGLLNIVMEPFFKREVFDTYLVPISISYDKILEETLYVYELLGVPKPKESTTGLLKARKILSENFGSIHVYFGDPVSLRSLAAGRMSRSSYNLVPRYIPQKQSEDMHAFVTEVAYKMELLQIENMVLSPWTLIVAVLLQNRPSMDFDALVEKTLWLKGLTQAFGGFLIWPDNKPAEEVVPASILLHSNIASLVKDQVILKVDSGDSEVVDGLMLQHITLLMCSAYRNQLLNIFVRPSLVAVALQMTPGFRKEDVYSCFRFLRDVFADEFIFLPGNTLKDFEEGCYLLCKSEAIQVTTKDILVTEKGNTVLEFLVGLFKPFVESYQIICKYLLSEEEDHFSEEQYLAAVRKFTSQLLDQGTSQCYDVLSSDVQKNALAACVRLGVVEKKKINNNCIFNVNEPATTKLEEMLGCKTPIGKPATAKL
Sequence of UniProt P21695 (P21695 whole entry, looked up): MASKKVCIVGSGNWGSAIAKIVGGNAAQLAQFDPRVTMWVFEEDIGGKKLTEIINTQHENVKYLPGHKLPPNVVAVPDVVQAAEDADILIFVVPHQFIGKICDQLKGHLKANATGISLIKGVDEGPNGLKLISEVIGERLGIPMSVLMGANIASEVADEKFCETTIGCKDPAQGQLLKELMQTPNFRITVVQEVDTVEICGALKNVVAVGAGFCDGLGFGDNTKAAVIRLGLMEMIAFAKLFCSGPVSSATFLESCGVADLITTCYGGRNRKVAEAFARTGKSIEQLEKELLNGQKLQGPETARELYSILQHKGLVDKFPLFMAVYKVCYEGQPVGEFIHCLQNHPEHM
Sequence of UniProt Q9BVP2 (Q9BVP2 whole entry, looked up): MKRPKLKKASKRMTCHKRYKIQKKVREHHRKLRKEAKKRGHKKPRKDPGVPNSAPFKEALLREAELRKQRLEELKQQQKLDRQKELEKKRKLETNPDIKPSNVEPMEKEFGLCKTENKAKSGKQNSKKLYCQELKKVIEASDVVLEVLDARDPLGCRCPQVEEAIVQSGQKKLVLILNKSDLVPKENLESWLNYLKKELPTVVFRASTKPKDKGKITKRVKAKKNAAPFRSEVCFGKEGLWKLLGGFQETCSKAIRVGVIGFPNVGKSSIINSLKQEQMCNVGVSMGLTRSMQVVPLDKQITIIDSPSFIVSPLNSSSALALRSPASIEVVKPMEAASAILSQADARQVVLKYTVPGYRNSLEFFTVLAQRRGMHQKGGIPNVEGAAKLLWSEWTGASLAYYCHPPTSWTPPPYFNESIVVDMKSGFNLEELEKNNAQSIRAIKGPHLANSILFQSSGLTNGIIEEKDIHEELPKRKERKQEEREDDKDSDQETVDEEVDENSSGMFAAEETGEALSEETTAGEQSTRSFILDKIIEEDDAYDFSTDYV
Sequence of UniProt Q969S8 (Q969S8 whole entry, looked up): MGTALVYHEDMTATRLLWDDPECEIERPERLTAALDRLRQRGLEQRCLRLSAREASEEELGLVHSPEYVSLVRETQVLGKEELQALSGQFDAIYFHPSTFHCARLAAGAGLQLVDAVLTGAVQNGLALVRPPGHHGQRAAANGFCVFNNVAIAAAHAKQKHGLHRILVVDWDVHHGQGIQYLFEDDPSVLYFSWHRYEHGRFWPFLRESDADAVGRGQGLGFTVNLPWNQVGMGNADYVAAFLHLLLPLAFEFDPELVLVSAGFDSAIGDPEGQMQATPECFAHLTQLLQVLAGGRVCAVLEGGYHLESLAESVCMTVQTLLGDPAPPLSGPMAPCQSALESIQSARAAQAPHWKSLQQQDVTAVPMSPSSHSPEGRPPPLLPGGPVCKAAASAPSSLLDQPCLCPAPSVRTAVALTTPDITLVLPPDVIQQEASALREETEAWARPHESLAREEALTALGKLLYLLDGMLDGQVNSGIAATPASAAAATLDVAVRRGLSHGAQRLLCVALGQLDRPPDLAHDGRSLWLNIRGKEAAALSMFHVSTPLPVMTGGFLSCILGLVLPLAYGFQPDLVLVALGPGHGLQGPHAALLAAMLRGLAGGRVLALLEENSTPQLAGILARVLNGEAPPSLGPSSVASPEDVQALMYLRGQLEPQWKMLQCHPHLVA
Sequence of UniProt P30711 (P30711 whole entry, looked up): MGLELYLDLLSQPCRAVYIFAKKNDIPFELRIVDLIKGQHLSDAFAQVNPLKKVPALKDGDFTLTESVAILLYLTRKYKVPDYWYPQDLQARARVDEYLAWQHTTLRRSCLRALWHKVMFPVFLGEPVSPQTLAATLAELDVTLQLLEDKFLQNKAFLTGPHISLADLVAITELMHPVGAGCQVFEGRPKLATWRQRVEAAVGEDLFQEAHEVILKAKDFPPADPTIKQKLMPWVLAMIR

Compound in the first assay: CN1CCN(c2nc(C3=C(c4c[nH]c5ccccc45)C(=O)NC3=O)c3ccccc3n2)CC1 [sotrastaurin]
Description: log2 fold change, soluble protein after heating vs DMSO (PISA); higher = thermal stabilisation; K562 cells, 10 uM, 30 min; active = over 0.2 and 3.5 SD of the protein, either way, in both replicates (recomputed). The method, boiled down: (§1)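 K562 cells at 2×10^6 cells/mL were treated for 30 min with 10 μM compound, and aliquots were heated for 3 min over 48°C-58°C before pooling. Extraction used PBS with 0.5% NP-40 at 4°C, and soluble protein was the supernatant after 21,000xg for 90 min, measured by TMTpro 16plex LC-MS/MS with channel sums equalised. Thermal stability values, relative to control samples and from duplicates, are log2 fold changes.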
Take FMR1 (UniProt Q06787): the log2 fold change is -0.105.
As to GNPAT (UniProt O15228), the log2 fold change is 0.077.
Same read-out and setting: the same measure for GOPC (UniProt Q9HD26): 0.01; for FCF1 (UniProt Q9Y324): -0.116.
Same read-out and setting: the same measure for HNRNPUL1 (UniProt M0R247): 0.128.
Turning to GPS2 (UniProt Q13227), the log2 fold change is -0.007.
As to FHOD1 (UniProt Q9Y613), the log2 fold change was -0.112.
With GNL3 (UniProt Q9BVP2), the log2 fold change is 0.03.
The same measure, in the same setting: the same measure for GREB1 (UniProt Q4ZG55): -0.175; for HSPA8 (UniProt E9PN89): 0.105.
On the same count and under the same terms, the same measure for GPD1 (UniProt P21695): 0.065; for HDAC7 isoform 5 (UniProt Q8WUI4): -0.048.
Turning to FIZ1 (UniProt Q96SL8), the log2 fold change was 0.
Turning to FUNDC1 (UniProt Q8IVP5), the log2 fold change is 0.049.
Same read-out and setting: the same measure for GABARAPL2 (UniProt P60520): 0.047; for FYB1 isoform 3 (UniProt O15117): -0.101.
Still for that read-out and setting: the same measure for ICMT (UniProt O60725): 0.025; for FAT1 (UniProt Q14517): -0.072.
Take GTF2A1 (UniProt P52655): the log2 fold change is 0.087.
For the target HS1BP3 (UniProt Q53T59), the log2 fold change is -0.078.
Same read-out and setting: the same measure for HNRNPK isoform 3 (UniProt P61978): 0.059; for GEMIN2 (UniProt O14893): 0.067; for GOLGA6B (UniProt A6NDN3): 0.068.
With HSPA2 (UniProt P54652), the log2 fold change was 0.038.

Compound in a further assay: CN1CC[C@H](c2c(O)cc(O)c3c(=O)cc(-c4ccccc4Cl)oc23)[C@H](O)C1 [alvocidib]
The description is as above. The gist of the method:
as §1
For the target FMR1 (UniProt Q06787), the log2 fold change was 0.046.
Still for that read-out and setting: the same measure for GNPAT (UniProt O15228): -0.073; for GOPC (UniProt Q9HD26): 0.065.
As for HNRNPUL1 (UniProt M0R247), the log2 fold change is 0.326.
Still for that read-out and setting: the same measure for IDH3A isoform 2 (UniProt P50213): -0.206.
Same read-out and setting: the same measure for FHOD1 (UniProt Q9Y613): 0.292.
Same read-out and setting: the same measure for GNL3 (UniProt Q9BVP2): 0.145.
Regarding GREB1 (UniProt Q4ZG55), the log2 fold change was 0.123.
The same measure, in the same setting: the same measure for HSPA8 (UniProt E9PN89): 0.281.
The same measure, in the same setting: the same measure for GPD1 (UniProt P21695): 0.131; for HDAC7 isoform 5 (UniProt Q8WUI4): -0.185.
Same read-out and setting: the same measure for FIZ1 (UniProt Q96SL8): 0.141.
GABARAPL2 (UniProt P60520): the log2 fold change is -0.008.
Same read-out and setting: the same measure for FAT2 (UniProt Q9NYQ8): 0.083; for FBXO9 (UniProt Q9UK97): -0.018; for FAT1 (UniProt Q14517): 0.021.
GTF2A1 (UniProt P52655): the log2 fold change was -0.039.
For HS1BP3 (UniProt Q53T59), the log2 fold change was -0.275.
For GSTT1 (UniProt P30711), the log2 fold change was -0.023.
As for GBE1 (UniProt Q04446), the log2 fold change is -0.084.
Still for that read-out and setting: the same measure for HDAC10 (UniProt Q969S8): 0.011; for GEMIN2 (UniProt O14893): 0.009; for GOLGA8R (UniProt I6L899): 0.018.
Still for that read-out and setting: the same measure for GSE1 (UniProt Q14687): -0.186.

Compound in the next assay: CN1CCc2c(c3ccccc3n2Cc2ccc(C(=O)NO)cc2)C1 [Tubastatin A]
The description is as above. The gist of the method:
as §1
In the case of GNPAT (UniProt O15228), the log2 fold change is -0.047.
With GOPC (UniProt Q9HD26), the log2 fold change is 0.177.
Consider FCF1 (UniProt Q9Y324), for which the log2 fold change was 0.07.
As to HNRNPUL1 (UniProt M0R247), the log2 fold change was -0.054.
In the case of GPS2 (UniProt Q13227), the log2 fold change is 0.033.
The same measure, in the same setting: the same measure for IDH3A isoform 2 (UniProt P50213): 0.138; for GNL3 (UniProt Q9BVP2): 0.304; for GREB1 (UniProt Q4ZG55): 0.264.
For the target HSPA8 (UniProt E9PN89), the log2 fold change is -0.018.
The same measure, in the same setting: the same measure for GPD1 (UniProt P21695): -0.027.
On to GABARAPL2 (UniProt P60520), for which the log2 fold change was 0.045.
Still for that read-out and setting: the same measure for FAT2 (UniProt Q9NYQ8): 0.144.
On the same count and under the same terms, the same measure for FBXO9 (UniProt Q9UK97): -0.003; for FYB1 isoform 3 (UniProt O15117): -0.018.
The same measure, in the same setting: the same measure for ICMT (UniProt O60725): -0.065; for FAT1 (UniProt Q14517): -0.031; for GTF2A1 (UniProt P52655): 0.003.
Take GSTT1 (UniProt P30711): the log2 fold change is 0.015.
Same read-out and setting: the same measure for GBE1 (UniProt Q04446): 0.055.
Same read-out and setting: the same measure for HDAC10 (UniProt Q969S8): 0.458.
Same read-out and setting: the same measure for HNRNPK isoform 3 (UniProt P61978): 0.034; for GOLGA8R (UniProt I6L899): 0.253.
